# Columns and labels:
# Assay in all cases: DAPPL (digital affinity profiling via proximity ligation, sequencing); 10 mM Tris-HCl pH 7.5, 50 mM NaCl, 1 mM DTT, 4% glycerol, room temperature, 30 min; GST-TFs on glutathione beads, 16-mer random dsDNA library, 0.1% formaldehyde crosslink after washing; high values mean tight binding
# FLI1 = biological target: T1, FLI1 (Homo sapiens, UniProt Q01543 1-452); conditions: protein: recombinant; tags: N-terminal GST; dsDNA, one strand shown
# T1 sequence: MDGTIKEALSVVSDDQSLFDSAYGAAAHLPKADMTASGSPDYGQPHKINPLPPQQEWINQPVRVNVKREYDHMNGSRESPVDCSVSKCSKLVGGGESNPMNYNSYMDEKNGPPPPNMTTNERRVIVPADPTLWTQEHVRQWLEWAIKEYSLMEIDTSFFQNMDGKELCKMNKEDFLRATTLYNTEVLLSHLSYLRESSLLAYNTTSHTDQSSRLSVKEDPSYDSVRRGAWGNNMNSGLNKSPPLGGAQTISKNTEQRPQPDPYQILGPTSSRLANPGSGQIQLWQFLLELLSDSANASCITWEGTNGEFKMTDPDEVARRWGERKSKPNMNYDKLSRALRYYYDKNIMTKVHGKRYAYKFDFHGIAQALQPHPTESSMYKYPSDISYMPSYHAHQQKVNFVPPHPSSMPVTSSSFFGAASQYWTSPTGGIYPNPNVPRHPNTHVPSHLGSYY
# Summary of the method: (§1)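 Binding signal is defined as a hexamer's read frequency for one factor over its frequency for the tag-only sample. To obtain reads, GST-fused human transcription factors were expressed in yeast, captured on glutathione beads, barcoded with DNA and pooled with that sample. Pools met 200 nmole of a 16-mer random double-stranded DNA library in Tris/NaCl/DTT/glycerol buffer for 30 min at room temperature before washing, 0.1% formaldehyde crosslinking, proximity ligation (BsaI/T4 ligase, 1 h, 37 °C), PCR and Illumina NextSeq500 sequencing.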
# ELK1 = biological target: T2, ELK1 (Homo sapiens, UniProt P19419 1-428); conditions: protein: recombinant; tags: N-terminal GST; dsDNA, one strand shown
# T2 sequence: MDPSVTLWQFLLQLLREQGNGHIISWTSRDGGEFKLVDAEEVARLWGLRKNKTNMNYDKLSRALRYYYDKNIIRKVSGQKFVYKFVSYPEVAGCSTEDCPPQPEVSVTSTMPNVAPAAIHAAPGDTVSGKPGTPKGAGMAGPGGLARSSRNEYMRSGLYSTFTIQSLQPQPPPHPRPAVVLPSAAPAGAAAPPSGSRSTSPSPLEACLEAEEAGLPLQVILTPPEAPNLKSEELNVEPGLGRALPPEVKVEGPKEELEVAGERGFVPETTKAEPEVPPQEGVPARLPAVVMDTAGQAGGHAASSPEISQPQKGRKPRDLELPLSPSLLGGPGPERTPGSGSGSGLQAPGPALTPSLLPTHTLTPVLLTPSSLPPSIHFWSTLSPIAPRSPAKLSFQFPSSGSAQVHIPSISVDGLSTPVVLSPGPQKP
# Summary of the method: as §1
# GABPA = biological target: T3, GABPA (Homo sapiens, UniProt Q06546 1-454); conditions: protein: recombinant; tags: N-terminal GST; dsDNA, one strand shown
# T3 sequence: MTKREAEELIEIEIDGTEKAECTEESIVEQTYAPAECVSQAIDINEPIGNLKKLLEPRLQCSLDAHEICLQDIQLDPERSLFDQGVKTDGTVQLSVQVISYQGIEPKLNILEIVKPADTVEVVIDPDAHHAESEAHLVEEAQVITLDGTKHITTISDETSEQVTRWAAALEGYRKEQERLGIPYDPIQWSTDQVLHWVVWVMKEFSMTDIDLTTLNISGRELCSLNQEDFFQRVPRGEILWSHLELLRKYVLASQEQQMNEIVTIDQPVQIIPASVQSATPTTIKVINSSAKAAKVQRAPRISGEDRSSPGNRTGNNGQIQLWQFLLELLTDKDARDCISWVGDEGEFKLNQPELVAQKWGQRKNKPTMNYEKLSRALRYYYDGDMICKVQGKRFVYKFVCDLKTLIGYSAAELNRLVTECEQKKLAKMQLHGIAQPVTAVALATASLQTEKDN
# Summary of the method: as §1
# ERG = biological target: T4, ERG (Homo sapiens, UniProt P11308 1-479); conditions: protein: recombinant; tags: N-terminal GST; dsDNA, one strand shown
# T4 sequence: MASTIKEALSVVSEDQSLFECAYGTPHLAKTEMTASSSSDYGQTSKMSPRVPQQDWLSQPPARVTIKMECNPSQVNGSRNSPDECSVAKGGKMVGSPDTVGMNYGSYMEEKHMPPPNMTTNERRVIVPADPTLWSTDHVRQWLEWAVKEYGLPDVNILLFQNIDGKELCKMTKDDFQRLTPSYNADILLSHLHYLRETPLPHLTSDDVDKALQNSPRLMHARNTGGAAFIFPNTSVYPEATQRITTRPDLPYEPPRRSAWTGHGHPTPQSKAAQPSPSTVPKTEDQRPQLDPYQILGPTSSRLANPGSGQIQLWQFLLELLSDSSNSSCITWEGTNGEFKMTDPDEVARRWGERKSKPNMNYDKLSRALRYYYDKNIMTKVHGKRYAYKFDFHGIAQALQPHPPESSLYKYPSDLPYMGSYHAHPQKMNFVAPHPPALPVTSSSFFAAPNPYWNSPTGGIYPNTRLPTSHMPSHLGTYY
# Summary of the method: as §1
# ELF1 = ELF1 (Homo sapiens, UniProt P32519 1-619); conditions: protein: recombinant; tags: N-terminal GST; dsDNA, one strand shown
# Summary of the method: as §1
# EHF = biological target: T5, EHF (Homo sapiens, UniProt Q9NZC4 1-300); conditions: protein: recombinant; tags: N-terminal GST; dsDNA, one strand shown
# T5 sequence: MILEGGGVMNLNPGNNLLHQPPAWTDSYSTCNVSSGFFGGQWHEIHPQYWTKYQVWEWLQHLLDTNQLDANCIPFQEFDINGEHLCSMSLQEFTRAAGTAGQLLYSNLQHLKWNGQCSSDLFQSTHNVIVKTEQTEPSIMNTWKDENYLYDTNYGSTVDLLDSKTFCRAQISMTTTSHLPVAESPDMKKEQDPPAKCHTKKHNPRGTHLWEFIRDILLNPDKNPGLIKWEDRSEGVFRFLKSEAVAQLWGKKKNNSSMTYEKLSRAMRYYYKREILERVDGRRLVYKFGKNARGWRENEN
# Summary of the method: as §1
# SPI1 = SPI1 (Homo sapiens, UniProt P17947 1-270); conditions: protein: recombinant; tags: N-terminal GST; dsDNA, one strand shown
# Summary of the method: as §1
# SPIB = SPIB (Homo sapiens, UniProt Q01892 1-262); conditions: protein: recombinant; tags: N-terminal GST; dsDNA, one strand shown
# Summary of the method: as §1
# ELK3 = biological target: T6, ELK3 (Homo sapiens, UniProt P41970 1-407); conditions: protein: recombinant; tags: N-terminal GST; dsDNA, one strand shown
# T6 sequence: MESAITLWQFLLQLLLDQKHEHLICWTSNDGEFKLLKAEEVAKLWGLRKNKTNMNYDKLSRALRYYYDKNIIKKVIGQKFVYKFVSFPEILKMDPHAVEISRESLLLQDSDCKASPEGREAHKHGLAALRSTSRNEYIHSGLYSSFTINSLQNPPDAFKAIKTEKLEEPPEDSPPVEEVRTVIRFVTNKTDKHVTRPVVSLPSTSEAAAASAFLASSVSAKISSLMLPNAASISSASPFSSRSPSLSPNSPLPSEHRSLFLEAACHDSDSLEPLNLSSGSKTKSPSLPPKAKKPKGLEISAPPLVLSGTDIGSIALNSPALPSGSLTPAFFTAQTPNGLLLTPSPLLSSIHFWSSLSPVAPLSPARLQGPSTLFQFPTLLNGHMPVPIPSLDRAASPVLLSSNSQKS
# Summary of the method: as §1
# FEV = biological target: T7, FEV (Homo sapiens, UniProt Q99581 1-238); conditions: protein: recombinant; tags: N-terminal GST; dsDNA, one strand shown
# T7 sequence: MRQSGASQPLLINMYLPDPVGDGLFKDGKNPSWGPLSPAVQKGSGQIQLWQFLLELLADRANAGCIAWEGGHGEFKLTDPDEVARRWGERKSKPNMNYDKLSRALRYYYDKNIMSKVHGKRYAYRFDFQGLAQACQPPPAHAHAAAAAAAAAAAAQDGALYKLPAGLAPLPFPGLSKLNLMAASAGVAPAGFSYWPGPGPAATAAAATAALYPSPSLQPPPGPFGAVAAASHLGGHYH
# Summary of the method: as §1
# ETV5 = ETV5 (Homo sapiens, UniProt P41161 1-510); conditions: protein: recombinant; tags: N-terminal GST; dsDNA, one strand shown
# Summary of the method: as §1
# HSF1 = HSF1 (Homo sapiens, UniProt Q00613 1-529); conditions: protein: recombinant; tags: N-terminal GST; chain copies: 3; dsDNA, one strand shown
# Summary of the method: as §1
# SPIC = biological target: T8, SPIC (Homo sapiens, UniProt Q8N5J4 1-248); conditions: protein: recombinant; tags: N-terminal GST; dsDNA, one strand shown
# T8 sequence: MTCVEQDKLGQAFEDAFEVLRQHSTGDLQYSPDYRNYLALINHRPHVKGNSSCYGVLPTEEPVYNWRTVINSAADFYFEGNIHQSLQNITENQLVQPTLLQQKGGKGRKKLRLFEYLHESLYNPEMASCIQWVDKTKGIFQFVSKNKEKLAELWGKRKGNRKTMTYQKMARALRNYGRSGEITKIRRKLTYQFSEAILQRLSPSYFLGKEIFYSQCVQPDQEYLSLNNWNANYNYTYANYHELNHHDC
# Summary of the method: as §1
# ELF4 = ELF4 (Homo sapiens, UniProt Q99607 1-663); conditions: protein: recombinant; tags: N-terminal GST; dsDNA, one strand shown
# Summary of the method: as §1
# ELK4 = biological target: T9, ELK4 (Homo sapiens, UniProt P28324-2 1-405); conditions: protein: recombinant; tags: N-terminal GST; dsDNA, one strand shown
# T9 sequence: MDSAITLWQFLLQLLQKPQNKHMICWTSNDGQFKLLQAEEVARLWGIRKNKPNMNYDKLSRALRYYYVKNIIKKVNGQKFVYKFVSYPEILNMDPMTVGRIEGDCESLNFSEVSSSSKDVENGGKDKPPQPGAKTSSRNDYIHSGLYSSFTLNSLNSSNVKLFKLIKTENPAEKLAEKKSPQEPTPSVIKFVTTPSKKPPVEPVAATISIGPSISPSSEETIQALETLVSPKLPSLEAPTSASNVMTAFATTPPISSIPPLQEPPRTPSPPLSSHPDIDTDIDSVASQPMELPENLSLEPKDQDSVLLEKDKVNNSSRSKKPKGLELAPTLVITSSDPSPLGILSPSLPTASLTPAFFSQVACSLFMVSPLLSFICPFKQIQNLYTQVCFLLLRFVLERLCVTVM
# Summary of the method: as §1
# ETV2 = biological target: T10, ETV2 (Homo sapiens, UniProt O00321 1-342); conditions: protein: recombinant; tags: N-terminal GST; dsDNA, one strand shown
# T10 sequence: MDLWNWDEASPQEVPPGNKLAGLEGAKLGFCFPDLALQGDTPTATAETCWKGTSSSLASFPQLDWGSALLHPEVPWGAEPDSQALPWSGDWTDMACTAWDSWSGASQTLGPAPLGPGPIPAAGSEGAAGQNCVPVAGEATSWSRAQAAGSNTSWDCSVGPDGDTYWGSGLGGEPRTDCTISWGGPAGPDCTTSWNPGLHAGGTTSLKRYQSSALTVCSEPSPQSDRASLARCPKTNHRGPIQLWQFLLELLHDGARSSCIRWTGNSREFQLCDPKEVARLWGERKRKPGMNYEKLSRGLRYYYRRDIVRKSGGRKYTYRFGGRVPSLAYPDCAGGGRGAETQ
# Summary of the method: as §1
# ELF3 = biological target: T11, ELF3 (Homo sapiens, UniProt P78545 1-371); conditions: protein: recombinant; tags: N-terminal GST; dsDNA, one strand shown
# T11 sequence: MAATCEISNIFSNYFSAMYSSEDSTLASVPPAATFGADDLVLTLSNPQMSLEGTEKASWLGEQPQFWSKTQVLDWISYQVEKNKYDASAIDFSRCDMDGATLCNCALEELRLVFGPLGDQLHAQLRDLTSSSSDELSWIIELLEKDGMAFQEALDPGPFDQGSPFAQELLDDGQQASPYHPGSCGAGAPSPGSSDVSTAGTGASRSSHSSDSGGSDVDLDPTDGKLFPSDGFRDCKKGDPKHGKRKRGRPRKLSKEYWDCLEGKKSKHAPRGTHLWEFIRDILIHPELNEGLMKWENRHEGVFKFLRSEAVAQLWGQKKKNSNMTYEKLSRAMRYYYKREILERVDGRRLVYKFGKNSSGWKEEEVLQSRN
# Summary of the method: as §1
# CRX = CRX (Homo sapiens, UniProt O43186 1-299); conditions: protein: recombinant; tags: N-terminal GST; dsDNA, one strand shown
# Summary of the method: as §1
# ETV1 = ETV1 (Homo sapiens, UniProt P50549 1-477); conditions: protein: recombinant; tags: N-terminal GST; dsDNA, one strand shown
# Summary of the method: as §1
# Chain of HSF1 (Q00613 whole entry): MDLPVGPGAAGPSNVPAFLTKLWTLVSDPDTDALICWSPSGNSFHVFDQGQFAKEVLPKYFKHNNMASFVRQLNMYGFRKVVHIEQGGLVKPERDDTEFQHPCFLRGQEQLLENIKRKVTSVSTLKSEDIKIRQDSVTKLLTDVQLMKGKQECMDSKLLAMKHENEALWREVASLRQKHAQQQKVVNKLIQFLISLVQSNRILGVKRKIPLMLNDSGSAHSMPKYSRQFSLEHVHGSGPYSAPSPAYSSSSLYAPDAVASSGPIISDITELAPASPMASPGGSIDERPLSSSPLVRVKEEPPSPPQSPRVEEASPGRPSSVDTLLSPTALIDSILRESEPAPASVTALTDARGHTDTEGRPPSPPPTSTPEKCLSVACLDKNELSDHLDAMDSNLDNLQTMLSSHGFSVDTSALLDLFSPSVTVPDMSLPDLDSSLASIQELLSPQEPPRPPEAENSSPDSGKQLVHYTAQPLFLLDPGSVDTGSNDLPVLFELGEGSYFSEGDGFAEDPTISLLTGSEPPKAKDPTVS
# Chain of ETV1 (P50549 whole entry): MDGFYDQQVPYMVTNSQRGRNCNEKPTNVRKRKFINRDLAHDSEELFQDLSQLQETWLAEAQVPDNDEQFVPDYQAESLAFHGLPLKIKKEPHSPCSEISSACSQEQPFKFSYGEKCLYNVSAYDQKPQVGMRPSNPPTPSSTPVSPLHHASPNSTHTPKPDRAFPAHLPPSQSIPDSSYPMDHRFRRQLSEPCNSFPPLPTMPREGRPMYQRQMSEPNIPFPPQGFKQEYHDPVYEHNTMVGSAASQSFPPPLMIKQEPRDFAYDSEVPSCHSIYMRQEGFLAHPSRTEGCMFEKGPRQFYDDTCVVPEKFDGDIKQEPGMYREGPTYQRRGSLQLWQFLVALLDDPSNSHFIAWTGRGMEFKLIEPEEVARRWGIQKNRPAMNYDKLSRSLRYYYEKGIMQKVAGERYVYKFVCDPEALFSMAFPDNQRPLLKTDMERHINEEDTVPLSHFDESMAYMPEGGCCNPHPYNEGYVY
# Chain of ELF1 (P32519 whole entry): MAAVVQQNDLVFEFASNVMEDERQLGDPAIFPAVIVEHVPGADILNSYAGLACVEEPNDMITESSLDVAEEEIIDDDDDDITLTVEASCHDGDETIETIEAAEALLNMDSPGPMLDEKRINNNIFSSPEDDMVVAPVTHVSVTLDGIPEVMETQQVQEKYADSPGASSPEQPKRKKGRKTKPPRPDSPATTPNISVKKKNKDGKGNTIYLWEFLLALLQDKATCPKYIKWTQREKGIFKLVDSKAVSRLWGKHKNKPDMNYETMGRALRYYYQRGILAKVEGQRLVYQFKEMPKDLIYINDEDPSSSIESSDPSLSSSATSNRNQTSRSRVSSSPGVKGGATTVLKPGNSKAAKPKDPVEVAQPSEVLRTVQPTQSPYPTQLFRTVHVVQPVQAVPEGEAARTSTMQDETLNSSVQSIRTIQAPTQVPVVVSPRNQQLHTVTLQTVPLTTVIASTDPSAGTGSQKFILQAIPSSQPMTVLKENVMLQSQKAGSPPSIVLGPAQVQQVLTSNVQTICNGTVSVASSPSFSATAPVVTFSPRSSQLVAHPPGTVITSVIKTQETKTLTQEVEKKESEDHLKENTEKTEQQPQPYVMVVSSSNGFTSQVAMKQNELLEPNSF
# Chain of ELF4 (Q99607 whole entry): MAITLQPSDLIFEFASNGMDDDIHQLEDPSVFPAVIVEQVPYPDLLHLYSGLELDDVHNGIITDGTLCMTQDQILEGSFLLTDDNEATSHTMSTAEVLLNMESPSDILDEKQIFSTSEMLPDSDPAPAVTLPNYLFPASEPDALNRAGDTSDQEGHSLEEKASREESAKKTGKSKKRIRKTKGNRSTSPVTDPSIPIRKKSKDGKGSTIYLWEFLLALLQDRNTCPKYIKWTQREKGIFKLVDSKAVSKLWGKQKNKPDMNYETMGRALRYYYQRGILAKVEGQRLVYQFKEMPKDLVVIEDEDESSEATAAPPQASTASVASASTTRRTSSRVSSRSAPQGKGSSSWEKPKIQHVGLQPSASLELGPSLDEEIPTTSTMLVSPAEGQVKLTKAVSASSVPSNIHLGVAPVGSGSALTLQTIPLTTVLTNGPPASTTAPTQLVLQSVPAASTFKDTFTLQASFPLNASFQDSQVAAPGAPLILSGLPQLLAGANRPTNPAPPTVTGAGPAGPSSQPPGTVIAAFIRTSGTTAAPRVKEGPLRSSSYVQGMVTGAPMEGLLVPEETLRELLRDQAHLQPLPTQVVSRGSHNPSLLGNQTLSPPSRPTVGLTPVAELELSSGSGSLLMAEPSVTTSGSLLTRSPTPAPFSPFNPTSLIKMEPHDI
# Chain of ETV5 (P41161 whole entry): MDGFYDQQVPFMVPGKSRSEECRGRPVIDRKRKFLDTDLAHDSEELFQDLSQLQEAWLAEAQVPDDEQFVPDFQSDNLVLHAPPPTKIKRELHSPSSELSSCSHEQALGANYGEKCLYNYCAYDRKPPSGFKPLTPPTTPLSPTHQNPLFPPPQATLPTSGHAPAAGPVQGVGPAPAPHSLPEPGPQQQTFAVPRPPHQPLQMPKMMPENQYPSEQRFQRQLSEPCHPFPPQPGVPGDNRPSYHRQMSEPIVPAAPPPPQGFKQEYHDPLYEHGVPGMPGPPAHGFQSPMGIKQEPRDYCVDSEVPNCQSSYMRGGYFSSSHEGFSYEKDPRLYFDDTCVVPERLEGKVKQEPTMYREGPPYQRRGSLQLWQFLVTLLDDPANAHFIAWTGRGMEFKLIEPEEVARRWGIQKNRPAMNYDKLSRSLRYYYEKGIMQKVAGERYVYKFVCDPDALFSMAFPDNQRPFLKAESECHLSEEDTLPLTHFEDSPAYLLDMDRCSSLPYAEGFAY
# Chain of SPIB (Q01892 whole entry): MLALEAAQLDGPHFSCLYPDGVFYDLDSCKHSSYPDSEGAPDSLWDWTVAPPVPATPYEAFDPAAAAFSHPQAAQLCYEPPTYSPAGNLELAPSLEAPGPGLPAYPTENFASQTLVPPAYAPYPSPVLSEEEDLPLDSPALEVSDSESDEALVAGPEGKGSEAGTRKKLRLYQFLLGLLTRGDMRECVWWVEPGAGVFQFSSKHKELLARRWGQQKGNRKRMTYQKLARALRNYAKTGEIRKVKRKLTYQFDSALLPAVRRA
# Chain of CRX (O43186 whole entry): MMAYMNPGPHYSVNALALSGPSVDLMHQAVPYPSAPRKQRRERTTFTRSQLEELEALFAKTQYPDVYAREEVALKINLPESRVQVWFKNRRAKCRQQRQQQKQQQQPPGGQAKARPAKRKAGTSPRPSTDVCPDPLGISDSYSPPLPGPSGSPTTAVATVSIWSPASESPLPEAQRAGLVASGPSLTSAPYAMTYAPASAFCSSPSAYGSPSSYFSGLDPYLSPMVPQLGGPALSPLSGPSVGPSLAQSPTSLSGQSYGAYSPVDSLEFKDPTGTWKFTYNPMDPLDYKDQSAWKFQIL
sequence,measurement,setting,value
TTCTCC,binding signal,FLI1,"1.42 fold enrichment (6-mer frequency, TF over GST control)"
same,binding signal,ELK1,"1.45 fold enrichment (6-mer frequency, TF over GST control)"
same,binding signal,GABPA,"1.6 fold enrichment (6-mer frequency, TF over GST control)"
same,binding signal,ERG,"1.43 fold enrichment (6-mer frequency, TF over GST control)"
same,binding signal,ELF1,"1.56 fold enrichment (6-mer frequency, TF over GST control)"
same,binding signal,EHF,"1.62 fold enrichment (6-mer frequency, TF over GST control)"
same,binding signal,SPI1,"1.63 fold enrichment (6-mer frequency, TF over GST control)"
same,binding signal,SPIB,"1.61 fold enrichment (6-mer frequency, TF over GST control)"
same,binding signal,ELK3,"1.6 fold enrichment (6-mer frequency, TF over GST control)"
same,binding signal,FEV,"1.63 fold enrichment (6-mer frequency, TF over GST control)"
same,binding signal,ETV5,"1.49 fold enrichment (6-mer frequency, TF over GST control)"
same,binding signal,HSF1,"1.98 fold enrichment (6-mer frequency, TF over GST control)"
same,binding signal,SPIC,"1.37 fold enrichment (6-mer frequency, TF over GST control)"
same,binding signal,ELF4,"1.51 fold enrichment (6-mer frequency, TF over GST control)"
same,binding signal,ELK4,"1.63 fold enrichment (6-mer frequency, TF over GST control)"
same,binding signal,ETV2,"1.39 fold enrichment (6-mer frequency, TF over GST control)"
same,binding signal,ELF3,"1.4 fold enrichment (6-mer frequency, TF over GST control)"
same,binding signal,CRX,"1.51 fold enrichment (6-mer frequency, TF over GST control)"
same,binding signal,ETV1,"1.45 fold enrichment (6-mer frequency, TF over GST control)"

# Reference: PMC7862700, “An all-to-all approach to the identification of sequence-specific readers for epigenetic DNA modifications on cytosine”
